Compound activity deposited in PubChem BioAssay by National Center for Advancing Translational Sciences (NCATS).
Most compounds without a hit are left out; they make up all but 3.6% or so of the library.
FUS yeast rescue – qHTS for Suppressors of FUS Proteinopathy: Primary screen using FUS-linked yeast assay. Potency, µM (series often up to 76.6 µM), hits mostly activators. S. cerevisiae FUS-expressing, growth rescue, OD600, 24 h. AID 1347120, 2019. actives 0.24% (n = 390,000);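 note: plate controls were DMSO vehicle for no effect and reference control for full effect; nearly all actives have a fitted effect of over 55% in size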
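FUS-expressing yeast, raffinose-pregrown, induced in 2% galactose minimal medium at OD 0.005; compounds in a dilution series, 24hr at 30C. Growth restoration read as absorbance at 600 nm. CP55940 positive control, DMSO negative.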
aSyn yeast inh – qHTS of alpha-syn Inhibitors; Yeast expressing alpha-synuclein, growth rescue, BacTiter-Glo, 24 h; Potency, µM (highest dose often 46.1 µM), for the others: top-dose growth rescue (activation), hits mostly activators; actives 0.14% (n = 370,000); note: % of control where 0% means no effect; nearly all actives have a fitted effect of over 65% in size
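Galactose-induced alpha-syn yeast (OD600=0.02, raffinose-pregrown) + pinned cpd, 24 hr, 30 deg C; growth by BacTiter-Glo luminescence. Growth restoration scores as activation.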
ClpP mod – qHTS Assay for Activators of ClpP | actives 1.9% (n = 340,000) | purified B. subtilis ClpP, FRET peptide cleavage, 20 min | Potency, µM (top dose mostly 57.5 µM), for inactives: at the top dose activity change, negative = active | ATP-dependent Clp protease proteolytic subunit (Bacillus subtilis (strain 168)), P80244; active = well fitted falling curve with a large enough effect; inconclusive = small, poorly fitted or top-dose-only effect; inactive = no such curve, though single readings can be large or run the other way; note: the source files actives as falling curves though it sought activators and does not explain the sign; nearly all actives have a fitted effect of over 65% in size
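FRET quenching reversal measured ClpP activation: 10 microg/mL B. subtilis ClpP at pH 8 with the FRET-FV decapeptide, read at 430 nm after 320 nm excitation. The 20-min minus 0-min signal was scaled between DMSO/no-enzyme wells and ADEP (5.8 microM final).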
Mm-Cpn inhibitor – Inhibitors of TCP-1 ring complex (TRiC) of Methanococcus maripaludis (MmCpn): qHTS | AID 504842, 2011 | actives 0.031% (n = 330,000) | Potency, µM (titrated, usually from 76.9 µM), for inactives: at the highest dose activity, negative = inhibition, usual class: inhibitors | Chaperonin Mm-Cpn (Methanococcus maripaludis) | purified Mm-Cpn ATPase, ADP Transcreener TR-FRET; note: % is set by controls: 0 for no effect and ±100 for the full control effect; nearly all actives have a fitted effect of over 80% in size
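ATPase read-out: TR-FRET ADP immunoassay (anti-ADP Eu cryptate vs ADP-d2), ex 320 nm, em 590/665 nm; signal drops as ADP forms. Enzyme 25 nM, ATP 10 uM, 30 min at 37°C after 10 min compound preincubation.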
Abeta rescue – qHTS for compounds that reverse cellular toxicity of Amyloid beta (A-beta) peptide in yeast: Primary Screen; yeast expressing A-beta42, growth rescue, OD600, 48 h; response scale: 0% DMSO, 100% iron-clioquinol control; Potency, µM (titrated, usually from 46.1 µM), usual class: activators; actives 0.063% (n = 410,000); AID 1347071, 2019; note: nearly all actives have a fitted effect of over 55% in size
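Yeast growth medium received pinned compounds, then yeast cells expressing toxic A-beta were added; plates incubated at 30 C for 48 hr. Growth read as absorbance at 600 nm, normalized to DMSO and equimolar FeCl3 plus clioquinol controls.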
TDP-43 yeast inh – qHTS of TDP-43 Inhibitors. actives 1.8% (n = 410,000). TDP-43 expressing yeast growth rescue, BacTiter-Glo, 24 h. Potency, µM (highest dose often 46.1 µM), without a hit: at the top dose growth rescue (activation), usual class: activators; note: % of control where 0% means no effect; nearly all actives have a fitted effect of over 50% in size
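Yeast cells expressing TDP-43 under galactose induction are exposed to compounds for 24 hr at 30 deg C. BacTiter-Glo luminescence measures growth, so protective compounds score as activators.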
Starred values were filed as active, the others as inactive; i = inactive; ? = inconclusive; nt = no result given; [ ] = remark or other dose. Unless noted, calls come from the whole dose curve; as a rule, active = well fitted curve in the direction sought with a large enough effect; inconclusive = small, poorly fitted or top-dose-only effect, or another doubt; inactive = no such curve, though single readings can be large; an effect the other way counts as inactive or inconclusive. Potency is the fitted concentration of half-maximal effect.

SMILES	FUS yeast rescue	aSyn yeast inh	ClpP mod	Mm-Cpn inhibitor	Abeta rescue	TDP-43 yeast inh
COc1ccc(CN2CC[C@H]3C=CC[C@@H](C(=O)N4CCN(c5ccccc5)CC4)[C@H]3C2=O)cc1OC	nt	nt	1%	nt	nt	nt
O=C(CNc1ccccc1-c1ccccc1)NCc1ccccc1	nt	6%	?	0%	i	20µM*
Cc1ccsc1-c1nc(CSCC(=O)N2CCN(c3ccccc3)CC2)c(C)o1	i	16%	-16%	-11%	i	13µM*
Cc1ccc2[nH]c3c(c2c1)CCCC3C(N)=O (stereo not given)	nt	-2%	-12%	-3%	i	0%
O=c1c(O)c(-c2ccc3c(c2)OCO3)oc2ccccc12	i	3%	-10%	1%	i	-15%
COc1ccc2c(c1)C(=O)CC(c1ccc3c(c1)OCCO3)O2 (stereo not given)	i	-8%	-1%	0%	i	11µM*
O=C(NCCc1csc(-c2ccc(Cl)cc2)n1)c1cccs1	i	nt	-23%	nt	i	18µM*
COc1ccccc1NS(=O)(=O)c1cc(NC(=O)C(C)C)ccc1N1CCCCC1	i	-18%	-4%	2%	i	9%[9.22 µM]
CCOC(=O)c1nn(-c2ccccc2)c(C(=O)OCC)c1N	i	1%	2µM*	-5%	i	2%
O=S(=O)(Oc1ccccc1)c1ccc(Cl)c(Cl)c1	i	10%	nt	nt	i	16%
COc1ccc(-c2cc(C(C)=O)c(C)n2CCC(=O)Nc2ccc(C)cc2Cl)cc1	i	nt	-1%	nt	i	4%
Cn1c(=O)oc2cc(S(=O)(=O)N3CCCC(C(=O)NCc4ccc(F)cc4)C3)ccc21 (stereo not given)	i	nt	-2%	nt	i	15%
Cc1ccc2nc(-c3ccc(NC(=O)COC(=O)c4ccco4)cc3)sc2c1	i	2%	7.1µM*	-12%	i	-8%
Nc1nc2c3ccccc3nc(C3CC3)n2n1	i	0%	22µM*	2%	i	0%
Cc1ccc(C)c(N(C)S(=O)(=O)c2ccc3[nH]cc(C(=O)NC4CCCC4)c(=O)c3c2)c1	?	nt	4%	nt	i	13%
CCC1=NN(C(=O)c2ccc(Cl)cc2)C(O)(c2ccc(C)cc2)C1 (stereo not given)	i	2%	nt	3%	i	-1%
Cc1cc(Cl)ccc1NC(=O)c1cc(S(=O)(=O)N2CCOCC2)cn1C	i	nt	-3%	nt	i	10%
COc1ccc(OC)c(NC(=O)C2CCCCC2C(=O)O)c1 (stereo not given)	i	-2%	-1%	3%	i	-3%
S=C(NCc1ccccn1)Nc1ccc(Cl)cc1Cl	i	-16%	1%	0%	i	11µM*
O=C1N[C@@H](Cc2ccccc2)COC(=O)[C@H](Cc2ccc(F)cc2)CC/C=C/C[C@@H]1CC(=O)N(CCO)Cc1ccccc1	?	2%	2%	0%	i	0%
c1ccc(-c2nc(-c3ccccn3)no2)cc1	i	-4%	-1%	1%	i	-40%
CC(C)(C)c1ccc(C2=NC(C)(C)N(CC(=O)Nc3ccc(F)c(F)c3)C2=O)cc1	i	nt	1%	nt	i	11%
Cc1ccc(-c2nc(-c3cc4cccc(OCc5cccc(F)c5)c4oc3=O)no2)cc1	i	nt	-3%	nt	i	4%
Oc1ccc(Nc2nc3ccccc3nc2Nc2ccc(O)cc2)cc1	i	-2%	32µM*	0%	i	-1%
CC(C)COc1ccc(C(=O)Nc2scc(-c3ccc(Br)cc3)c2C(=O)OC(C)C)cc1	i	nt	?	nt	i	12%
SMILES	FUS yeast rescue	aSyn yeast inh	ClpP mod	Mm-Cpn inhibitor	Abeta rescue	TDP-43 yeast inh
CCn1c(C(=O)NCc2cc(Br)ccc2OC)cc2oc3ccccc3c21	i	nt	4%	nt	i	5%
CCOC(=O)c1sc(-c2ccc(F)cc2)cc1N	i	-15%	?	-14%	i	19%
COc1cc2c(cc1NC(=O)CSc1nnc(-c3cnccn3)n1-c1ccc(C)cc1)oc1ccccc12	18µM*	nt	nt	nt	nt	nt
CCN1C(=O)c2ccccc2S(=O)c2ccc(C(=O)N3CCN(c4cccc(C)c4)C(C)C3)cc21 (stereo not given)	?	nt	1%	nt	i	-13%
Cc1cc2ccccc2c[n+]1C1CCCCC1	nt	nt	4%	nt	nt	nt
Clc1ccc(CSc2nnc(CNc3cccc(Cl)c3)o2)cc1	i	8.9µM*	1%	2%	i	-29%
CSc1cccc(NC(=O)c2cc(S(=O)(=O)N3CCCCC3)c[nH]2)c1	i	-4%	4%	-7%	i	10%
O=C(Nc1ccc(NC(=O)c2cc3ccccc3o2)cc1)c1ccco1	i	0%	nt	-7%	i	-10%
CCOc1ccccc1C(=O)N(Cc1cccs1)c1ccc(Cl)cc1	i	nt	1%	nt	i	22µM*
CC(SC#N)C(=O)C12CC3CC(CC(C3)C1)C2 (stereo not given)	i	6%	nt	-14%	i	11µM*
CCCCn1c(N)c(N(CC(C)C)C(=O)c2ccc(OC)c(S(=O)(=O)N3CCOCC3)c2)c(=O)[nH]c1=O	nt	2%	-2%	nt	i	21%
Cc1ccc(C2CC(c3cccs3)=NN2C(=O)CCl)cc1 (stereo not given)	i	1%	nt	-4%	i	13µM*
O=C1C(Nc2ccccc2)=C/C(=N/S(=O)(=O)c2cccs2)c2ccccc21	nt	-70%	11µM*	-5%	i	-28%
c1coc(-c2nnc3sc(Cc4cccs4)nn23)c1	10µM*	-4%	-2%	-2%	i	-6%
COc1ccc(C2CC(=O)c3cnc(NC(=O)c4ccccc4OC)nc3C2)c(OC)c1 (stereo not given)	i	14%	-1%	-1%	i	18µM*
CCCCc1c(CCC)c(=N)c2ccccc2n1C	i	0%	16µM*	-2%	i	-7%
O=C(NC(=S)Nc1cccc(C(F)(F)F)c1)c1ccc2nonc2c1	i	-19%	nt	-2%	i	11µM*
O=C1c2ccccc2NC(c2ccc(F)cc2)N1Cc1ccccc1 (stereo not given)	i	2%	4%	3%	i	20µM*
CCCCn1c(N)c(-c2nc3ccccc3s2)c2c([N+](=O)[O-])nn(C)c(=O)c21	40µM*	0%	0%	-2%	i	-20%
